This is a sample that favours compounds with a hit; in the whole collection about 18% have one here.
IL-1B inflam inh = blocks inflammasome-driven IL-1 beta release; activity change, % at 57.5 µM; 4.7% of 360,000 active; THP-1 LPS/ATP IL-1B secretion, AlphaLISA, 16 h; hits give low values; in the data active means activity change below about -50%; inconclusive means mostly about -30% to -49%
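Secreted IL-1B measured by AlphaLISA bead assay after 16 h compound exposure of THP-1 cells; compounds (final up to 57.5 uM) added 1 h before LPS (250 ng/mL) and ATP (1.25 mM) stimulation; lower signal means less secretion.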
DT40 TDP1 CPT = DT40-hTDP1 cell growth loss with CPT | chicken DT40 Tdp1-/-;hTDP1 cells + 20 nM CPT, ATP luminescence, 48 h | Potency, µM (series often up to 46.2 µM), most hits filed as inhibitors | 12% of 420,000 active | AID 686979; further: nearly all actives have a fitted effect of over 55% in size
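Chicken DT40 Tdp1-/- cells complemented with human TDP1, 400 cells/well, exposed to compounds plus 20 nM camptothecin for at least 48 h at 37 C; viability read as ATP content by CellTiter-Glo luminescence.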
LDHA inh = blocks human lactate dehydrogenase A | P00338 | purified LDHA, NADH/diaphorase-resazurin fluorescence; hits give low values | activity change, % (values are at about 110 or 230 µM) | 0.15% of 480,000 active | AID 1347041; in the data active means activity change below about -30%; inconclusive means mostly about -25% to -30%
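Remaining NADH was detected by diaphorase (0.133 mg/mL) converting 37 µM resazurin to fluorescent resorufin, read at 0 and 20 minutes. The preceding 5-minute room-temperature reaction used 2 nM LDHA, 0.2 mM sodium pyruvate and 0.06 mM NADH at pH 7.4.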
RORgamma inh = blocks mouse ROR gamma transcriptional activity. AID 2551. P51450. Potency, µM (titrated, usually from 53.6 µM), most hits filed as inhibitors. Drosophila S2 Gal4-RORgamma UAS-luciferase reporter, 20 h. 5.4% of 310,000 active; further: nearly all actives have a fitted effect of over 60% in size
Target sequence (P51450 whole entry, looked up, the tested form may be a part): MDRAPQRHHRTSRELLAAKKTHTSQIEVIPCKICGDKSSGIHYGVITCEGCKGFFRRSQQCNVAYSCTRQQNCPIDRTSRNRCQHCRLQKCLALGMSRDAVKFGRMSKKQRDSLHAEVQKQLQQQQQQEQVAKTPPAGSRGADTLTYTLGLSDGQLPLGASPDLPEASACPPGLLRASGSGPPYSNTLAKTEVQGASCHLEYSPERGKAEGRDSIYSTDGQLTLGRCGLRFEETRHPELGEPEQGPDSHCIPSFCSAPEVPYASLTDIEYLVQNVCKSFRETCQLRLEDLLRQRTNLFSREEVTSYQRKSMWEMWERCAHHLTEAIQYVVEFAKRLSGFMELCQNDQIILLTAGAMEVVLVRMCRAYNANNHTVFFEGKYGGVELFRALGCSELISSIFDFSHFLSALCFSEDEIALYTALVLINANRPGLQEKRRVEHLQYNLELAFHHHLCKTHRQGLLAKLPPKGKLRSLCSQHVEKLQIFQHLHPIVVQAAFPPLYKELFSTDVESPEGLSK
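Luminescence from a UAS-regulated Photinus luciferase reporter in stably transfected Drosophila Schneider cells is measured; decreased signal marks ROR gamma inhibition. Fusion expression is induced by 700 uM copper sulfate for 20 hr.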
VP16 counter = Gal4-VP16 reporter inhibition counter-screen | 3.5% of 310,000 active | Potency, µM (highest dose often 53.6 µM), usual class: inhibitors | Drosophila S2 Gal4-VP16 UAS-luciferase, luminescence, 20 h;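 further: Gal4-VP16 expression switched on by copper sulfate through the metallothionein promoter; nearly all actives have a fitted effect of over 50% in size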
DT40 TDP1 no CPT = qHTS for Inhibitors of human tyrosyl-DNA phosphodiesterase 1 (TDP1): qHTS in cells in absence of CPT. DT40 Tdp1-/- hTDP1 cells, no CPT, ATP luminescence, 48 h. Potency, µM (highest dose often 46.2 µM), most hits filed as inhibitors. 15% of 420,000 active. AID 686978, 2013; further: nearly all actives have a fitted effect of over 55% in size
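Luminescent ATP content (CellTiter-Glo) served as the growth readout. Knockout chicken DT40 cells expressing human TDP1 were exposed to compounds without camptothecin for a minimum 48 hr at 37 °C.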
A number is an active result; 0 = inactive; ? = inconclusive; - = not tested or not shown; [ ] = dose if it differs, or a comment. Unless noted, the call rests on the fitted dose curve; in most records, active means well fitted curve in the direction sought with a large enough effect; inconclusive means small, poorly fitted or top-dose-only effect, or another doubt; inactive means no such curve, though single readings can be large; an effect the other way counts as inactive or inconclusive.

SMILES	IL-1B inflam inh	DT40 TDP1 CPT	LDHA inh	RORgamma inh	VP16 counter	DT40 TDP1 no CPT
O=C1SC(Nc2ccccc2)C(=O)N1c1ccccc1 (stereo unspecified)	-	0	0	-	-	0
COc1cc(OC)cc(-c2oc(=O)c3cc(OC)c(OC)cc3c2C#CCCCO)c1	0	?	0	-	-	?
Cc1ccsc1C(=O)NNC(=S)NC(C)C	-	-	0	-	-	-
O=C(CCc1ncc(-c2ccccc2F)o1)Nc1ccncc1	-	-	0	-	-	-
Cc1cc(N2CCOCC2)c2c(N)c(Br)cc(C)c2n1	?	?	0	?	0	3.26µM
CCn1c2ccccc2c2cc(CN3CCN(Cc4ccc(OC)c(OC)c4)CC3)ccc21	-	18.4µM	0	-	-	23.1µM
COc1ccc(-n2nc3c(c2NC(=O)CCl)CSC3)cc1	-106.9	2.59µM	0	0	?	2.31µM
Cc1ccc(NC(=O)CSc2nnc(-c3cc4occc4n3C)n2-c2ccccc2C)c(C)c1	-	?	0	-	-	18.4µM
Cc1ccc(NCCC(=O)c2cccc([N+](=O)[O-])c2)c(C)c1	0	8.2µM	0	10µM	?	10µM
O=[N+]([O-])c1cc(S(=O)(=O)Nc2cccc(Cl)c2)ccc1N/N=C/c1ccc(N2CCOCC2)cc1	0	?	0	0	0	10µM
COC(=O)c1ccccc1NC(=O)c1nc(S(=O)(=O)Cc2cccc(C)c2)ncc1Cl	-	2.91µM	0	-	-	2.59µM
Cc1[nH]n(-c2ncc(-c3ccccc3)s2)c(=O)c1C(c1ccc(Br)cc1)C(C#N)C#N (stereo unspecified)	-63.7	?	0	11.2µM	12.6µM	?
Cc1[nH]c2ccc(F)cc2c1CC(=O)N(C)C1CCCC1	-	-	0	-	-	-
COc1ccc(-n2ncc(S(=O)(=O)c3ccccc3)c2-c2ccc(Cl)cc2)cc1	?	25.9µM	0	0	0	20.6µM
c1ccc(CNCCN2CCCC2)nc1	-	-	0	-	-	-
Cc1c(Cc2ccccc2)c(=O)oc2cc(OCc3ccc(C(=O)O)cc3)ccc12	0	0	0	0	0	0
COc1cc(CCC(=O)NNC(=O)c2ccc(Cl)cc2)cc(OC)c1OC	0	0	0	0	0	0
Cc1ccc(S(=O)(=O)CC2CSc3nc4ccccc4n32)cc1 (stereo unspecified)	0	1.84µM	0	?	1.12µM	1.84µM
COc1ccc(C(=O)NCc2nnc(SCC(=O)NO)n2Cc2ccccc2)cc1	?	18µM	0	0	0	?
COc1ccc(N2CCN(C(=O)CSc3nnc(-c4cc5ccccc5cc4O)n3C)CC2)cc1	0	23.1µM	0	?	?	18.4µM
Cc1cc(Cl)ccc1N=c1ssnc1Cl	?	13µM	0	11.2µM	?	16.4µM
CC(=O)c1ccc2ccccc2c1OC(=O)c1ccncc1	0	?	0	-	-	26µM
CC(=O)c1ccc(NC(=O)Nc2cccc(Cl)c2)cc1	-96	21µM	0	?	0	?
Cc1cc(C)nc(-n2nc(C)c(Oc3ccccc3O)c2C)n1	0	0	0	10µM	?	0
CCCOc1cccc(-c2cc(C(=O)NCCCN3CCOCC3)c3ccccc3n2)c1	-	-	0	-	-	-
SMILES	IL-1B inflam inh	DT40 TDP1 CPT	LDHA inh	RORgamma inh	VP16 counter	DT40 TDP1 no CPT
O=C(NC1CCCCC1)N(c1ccccc1)c1nnc(-c2cccc([N+](=O)[O-])c2)s1	0	26µM	0	-	-	12µM
CCCCN1CC(COCc2ccccc2)Oc2cccc(Oc3ccc(C)cc3)c2S1(=O)=O (stereo unspecified)	0	8.2µM	0	-	-	7.31µM
CCCNC(=O)C[C@H]1C[C@H]2c3cc(NC(=O)Nc4ccc(F)cc4)ccc3O[C@H]2[C@@H](CO)O1	0	1.8µM	0	-	-	2.3µM
O=C(Nc1cccc(Cl)c1)OCCN1CCN(Cc2ccccc2)CCC1=O	0	?	0	?	0	18µM
COc1cc(C2=NOC(C(=O)Nc3cc(C)nn3-c3ccccc3)C2)cc(OC)c1OC (stereo unspecified)	-	-	0	-	-	-
CCc1cccc(NC(=O)CSc2nnc(-c3cc4occc4n3C)n2-c2ccccc2C)c1	-	?	0	-	-	?
O=C(NCc1ccccn1)c1cccc(S(=O)(=O)N2CCc3ccccc32)c1	0	?	0	-	-	?
CC1=NN(C(=O)c2ccc(Cn3ccc([N+](=O)[O-])n3)cc2)C(O)(C(F)(F)F)C1 (stereo unspecified)	0	0	0	10µM	12.6µM	0
Cc1ccccc1-c1noc(-c2ccccc2C(=O)NCC2CCCO2)n1 (stereo unspecified)	0	?	0	0	0	18.4µM
Cc1cc(=O)[nH]c(=S)n1-c1ccccc1	0	0	0	0	0	0
COCCCN1C(=O)c2[nH]nc(-c3ccccc3O)c2C1c1ccc(OC)cc1 (stereo unspecified)	-	16.4µM	0	-	-	29.1µM
Cc1ccc(NC(=O)CN(C)Cc2cccs2)cc1Cl	0	?	0	0	0	20.6µM
Cc1ccc(-c2nc3n(n2)Cc2ccccc2-3)cc1	0	?	0	?	10µM	?
Cc1c(C(=O)OCCOc2ccccc2)[nH]c2c1C(=O)CC(c1ccc(C(C)(C)C)cc1)C2 (stereo unspecified)	-	0	0	-	-	?
COc1cccc(CN(C)CC(=O)Nc2cc(S(=O)(=O)N3CCCC3)ccc2Cl)c1OC	0	20.6µM	0	-	-	?
O=C(C[C@H]1C[C@H](C(=O)N2CCCCC2)[C@@]2(CCc3ccccc3)c3[nH]c4cc(-c5ccco5)ccc4c3CCN2C1=O)NCc1cccc(C(F)(F)F)c1	0	?	0	-	-	21µM
O=C(NC1CCCCC1)c1cccc(Nc2cc(-c3cccc(F)c3)ncn2)c1	-	-	0	-	-	-
O=C(Nc1ccc2nccnc2c1)Nc1ccccc1Cl	?	18µM	0	0	?	15µM
Cc1ccc(NC(=O)C(C)OC(=O)c2n[nH]c3ccccc23)cc1 (stereo unspecified)	0	0	0	-	-	0

Assay outcomes as filed in PubChem.
